# Source: paper PMC4336329 (PLoS ONE, 2015)
# The whole screen tested about 310,000 compounds, of which about 14,000 (4.5%) showed an effect of 50% or more. Effects have a minus sign here. Only a selection was taken, and strong results are over-represented in it overall.
# Molecular target: human ether-à-go-go-related gene (hERG) potassium channel (human, UniProt Q12809)
# Assay: primary screen, population patch clamp on CHO cells stably expressing hERG; higher = less effect of the substance
# 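Also: peak tail current of the secondary pulse compared with the same well before compound.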
# Chain of human ether-à-go-go-related gene (hERG) potassium channel (Q12809 whole entry, looked up): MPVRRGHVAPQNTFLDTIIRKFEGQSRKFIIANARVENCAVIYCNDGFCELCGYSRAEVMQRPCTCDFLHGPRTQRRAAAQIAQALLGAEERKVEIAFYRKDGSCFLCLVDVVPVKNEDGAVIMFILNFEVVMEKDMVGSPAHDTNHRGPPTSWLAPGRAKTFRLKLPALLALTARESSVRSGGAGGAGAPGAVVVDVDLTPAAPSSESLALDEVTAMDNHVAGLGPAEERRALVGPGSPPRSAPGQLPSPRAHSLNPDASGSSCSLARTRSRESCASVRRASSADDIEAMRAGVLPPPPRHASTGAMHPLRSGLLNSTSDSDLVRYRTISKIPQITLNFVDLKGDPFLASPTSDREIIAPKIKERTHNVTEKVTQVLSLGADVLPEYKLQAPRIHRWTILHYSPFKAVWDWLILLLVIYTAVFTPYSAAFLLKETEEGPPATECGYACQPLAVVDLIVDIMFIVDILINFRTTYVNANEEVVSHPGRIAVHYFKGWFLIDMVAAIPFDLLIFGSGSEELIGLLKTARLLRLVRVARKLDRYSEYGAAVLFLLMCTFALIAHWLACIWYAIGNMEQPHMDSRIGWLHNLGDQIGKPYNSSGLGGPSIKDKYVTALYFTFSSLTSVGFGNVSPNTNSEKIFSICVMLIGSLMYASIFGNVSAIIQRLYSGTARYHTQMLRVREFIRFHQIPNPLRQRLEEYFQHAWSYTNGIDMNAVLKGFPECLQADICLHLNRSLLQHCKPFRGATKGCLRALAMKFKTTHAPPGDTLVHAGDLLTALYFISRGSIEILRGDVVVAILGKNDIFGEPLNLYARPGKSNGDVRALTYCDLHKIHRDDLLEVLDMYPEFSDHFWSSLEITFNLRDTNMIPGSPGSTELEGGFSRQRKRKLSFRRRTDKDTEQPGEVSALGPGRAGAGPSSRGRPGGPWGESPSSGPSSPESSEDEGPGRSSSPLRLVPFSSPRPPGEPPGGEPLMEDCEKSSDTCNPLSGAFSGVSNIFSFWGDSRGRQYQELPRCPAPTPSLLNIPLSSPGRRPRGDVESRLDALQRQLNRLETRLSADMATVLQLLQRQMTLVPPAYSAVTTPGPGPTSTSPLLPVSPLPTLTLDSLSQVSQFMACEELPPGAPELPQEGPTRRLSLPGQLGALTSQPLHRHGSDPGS
row,SMILES,"hERG current change (%, negative = inhibition) at 10uM [%]"
1,[N-]=[N+]=CC(=O)CNC(=O)[C@@H](Cc1ccccc1)N1C(=O)c2ccccc2C1=O,6.66
2,Cc1cccc(N2CCN(C(=O)c3cc(S(=O)(=O)N(C)C)ccc3N3CCCC3)CC2)c1C,-12.3
3,O=C(Nc1c(F)cc(F)cc1Br)c1cc(S(=O)(=O)N2CCN(c3ccccn3)CC2)ccc1F,-15.9
4,O=C(NCCCN1CCC(Cc2ccccc2)CC1)C1CC(=O)N(C2CCCCCC2)C1 (stereo not drawn),-66.8
5,COC(=O)c1ccccc1NC(=O)c1ccccc1OC,-23.1
6,CN(CCO)c1cc(NCCCN2CCC(Cc3ccccc3)CC2)c2nonc2c1[N+](=O)[O-],-38
7,O=C(Nc1cc(C(=O)N2CCCC2)ccc1N1CCCC1)c1ccccc1F,-74.6
8,CCCCCCCCNC(=O)c1cccnc1SCC(=O)Nc1ccc(OC)cc1OC,5.99
9,O=C(Nc1ccc(F)cc1F)C1CCN(S(=O)(=O)c2cccnc2)CC1,-1.85
10,COc1ccc(N2CCN(c3nc4c(c(=O)[nH]c(=O)n4C)n3Cc3cccc(C)c3)CC2)cc1,-14.2
11,C/C(NC(=O)c1ccccc1F)=C1\C(=O)C[C@@H]2[C@H]1C2(C)C,-14.4
12,O=C(Nc1cc(C(F)(F)F)ccc1N1CCOCC1)c1ccccc1F,-4.2
13,C=CCNC(=O)C(C(=O)OCC)C1CCCCC1 (stereo not drawn),-53.3
14,CCC1=NN(C(=O)c2cccnc2)C(O)(C(F)(F)F)C1 (stereo not drawn),3.08
15,Cc1ccc2cc(C#N)c(N3CCN(C)CC3)nc2c1,2.75
16,CC(=O)c1cnc(N(C)C)s1,10
17,Cc1ccc(C(c2cc(Cl)c3cccnc3c2O)N2CCN(C)CC2)cc1 (stereo not drawn),-9.97
18,O=C(Nc1cccnc1)Nc1cc(Cl)cc(Cl)c1,6.81
19,CN1CCN(C(=O)c2cccc(S(=O)(=O)N3CCCCC3)c2)CC1,-7.44
20,O=[N+]([O-])c1cc(C(F)(F)F)ccc1NC1CCN(Cc2ccccc2)C1 (stereo not drawn),-66.6
21,CN1CC(=O)N=C1N.Cl,-50.1
22,CN(C)c1ccc(/C=N/NC(=O)CCC(=O)NCc2ccccc2)cc1,11.3
23,O=C1N(Cc2ccccc2F)c2ccccc2C12OCCCO2,10.9

row,SMILES,"hERG current change (%, negative = inhibition) at 10uM [%]"
1,COc1ccc(/C=C/C(=O)N(C)C2CCS(=O)(=O)C2)cc1OC (stereo not drawn),2.01
2,C=CCn1cc(C(=O)OC)c(=O)c2cc(S(=O)(=O)N3CCCCCC3)ccc21,-0.223
3,O=C(COc1ccccc1)N1CCCC1,15.6
4,Cc1ccc2ccc3cccc4ccc1c2c34,14
5,COc1cccc(C(=O)C2CCCN(Cc3cn[nH]c3C3CCCCC3)C2)c1 (stereo not drawn),-32.1
6,C=CCn1c(SCc2ccc(C#N)cc2)nnc1-c1cccc(Cl)c1,-72.7
7,COc1ccc2c(c1)c(C(=O)N/N=C/c1ccc(Cl)cc1)c(C)n2C,-58.6
8,CCOc1cc(S(=O)(=O)NCc2ccccc2)c(OCC)cc1-n1cnnn1,-14.3
9,CC(C)N(CC#CC(O)(c1ccccc1)c1ccccc1)C(C)C,-70.4
10,O=S(=O)(/N=C(/Nc1ccccc1F)c1ccccc1)c1ccccc1,4.57
11,Cc1cc(C)nc(NS(=O)(=O)c2ccc(NC(=O)COc3ccccc3F)cc2)n1,4.9
12,O=C(C1CC(=O)N(c2ccc(Cl)cc2)C1)N1CCC(c2nc3ccccc3[nH]2)CC1 (stereo not drawn),-71.6
13,CCOC(=O)C1CCN(CCC(=O)Nc2ccc(C)c(C)c2)CC1,-54.2
14,COc1ccc2c(c1)[C@H]1[C@H](CO2)[C@H](c2ccccc2)[C@]2(C)C(=O)N(CC3CCCO3)CC(=O)N12 (stereo partly drawn),-2.94
15,CCOC(=O)N1CCC(NC(=O)C2CCCN(c3nc4ccccc4o3)C2)CC1 (stereo not drawn),-28.4
16,COc1cccc(CNCCc2ccc(F)cc2)c1.O=C(O)C(=O)O,-9.82
17,COc1ccc(NC(=O)CNc2cc(C)ccc2C)cc1S(=O)(=O)N1CCOCC1,-8.85
18,NC(=O)CC(NC(=O)c1cccc(Br)c1)c1ccc(NC2CCN(Cc3ccccc3)CC2)c([N+](=O)[O-])c1 (stereo not drawn),6.8
19,COc1ccc2sc(N(CCN(C)C)C(=O)/C=C/c3cccs3)nc2c1.Cl,-33.2
20,Cc1ccc(-n2c3nc(=O)[nH]c(=O)c-3cc3cc([N+](=O)[O-])ccc32)cc1C,-26.9
21,CCOc1ccc(N=Nc2c(C)[nH]n(-c3ccccc3)c2=O)cc1,18.6
22,CCOc1cc(/C=N/NC(N)=O)cc(Br)c1OCC(=O)Nc1cccc2ccccc12,18.4
